Inconclusive results are not listed. Active and inactive are the calls of the source.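 How the source made its calls, unless noted: active means binding below the plate cutoff, the plate median minus 3 SD, with a reading above zero; inconclusive means below the plate cutoff but reading exactly zero; inactive means the rest.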
Key:
[1] = rapamycin-like changes in RPL19A-GFP expression – cell-based, S. cerevisiae, multiplex flow cytometry, primary screen (AID 1862; in the data active means percent of DMSO control GFP below about 86%;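 further: lower values mimic rapamycin by blocking the RPL19A rise seen in DMSO cells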); settings: S. cerevisiae RPL19A-GFP strain, flow cytometry fluorescence, 3 h; at 10 µM; stronger effect = lower value
[2] = TOR pathway GLN3 branch reporter MEP2-GFP changes – S. cerevisiae, multiplex flow cytometry, primary screen (AID 1867;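 active means GFP response, as percent of the DMSO control, above the screen-wide mean plus 3 SD, about 139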;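 further: median GFP channel fluorescence of barcode-gated MEP2-GFP cells measured by flow cytometry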); settings: S. cerevisiae MEP2-GFP strain, 3 h, at 10 µM, stronger effect = higher value, 100% means same as DMSO wells
[3] = TOR pathway RTG branch CIT2 reporter changes – S. cerevisiae, GFP fusion, multiplex flow cytometry, primary screen (AID 1870;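 active means percent response above a set limit, the screen-wide mean plus 3 SD, cut at about 130% in these data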;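 further: barcoded CIT2-GFP strain pooled with four other GFP strains with rapamycin as positive control; median GFP fluorescence per well over plate mean of DMSO wells so 100% = DMSO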); settings: S. cerevisiae CIT2-GFP expression, 3 h, at 10 µM, stronger effect = higher value
[4] = TOR pathway LAP4-GFP level changes – S. cerevisiae, multiplex flow cytometry, primary screen (AID 1873;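 active means GFP signal, as percent of the solvent control, above the screen mean plus 3 SD, about 149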); settings: S. cerevisiae LAP4-GFP expression, 3 h, at 10 µM, stronger effect = higher value
[5] = yeast AGP1-GFP level changes, GLN3 branch – cell-based, multiplex flow cytometry, S. cerevisiae, primary screen (AID 1887;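 active means GFP signal above the screen-wide mean plus 3 SD, that is over about 124.5% of the solvent control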;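 further: AGP1-GFP fusion strain of S. cerevisiae within a five-strain barcoded multiplex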); settings: 3 h, at 10 µM, stronger effect = higher value
[6] = reduced mouse 2C T cell binding to pMHC/ICAM-1 vesicles – MLPCN validation set, flow cytometry, LFA-1/ICAM-1 modulator project, pilot screen (AID 2523;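 active means response below a set limit, under 55% cells CD8-positive and vesicle-bound, and CD8 cells' 90th-percentile brightness under 279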;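 on vesicle binding response: mean PE anti-B7-1 fluorescence of CD8+ cells relative to row control; 100% = QL9-loaded vesicles with DMSO vehicle in the same plate row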); settings: 2C mouse CD8+ T cells, at 7 µM, stronger effect = lower value; double positive events: measured here: CD8+/vesicle+ event percentage
[7] = target: Integrin beta-1 (Homo sapiens) + Integrin alpha-4 (Homo sapiens) (UniProt P13612+P05556); experiment: alpha4beta1 integrin LIBS antibody binding reduction – U937 cells, HUTS-21 mAb, flow cytometry, validation set, VLA-4 allosteric modulator project, pilot screen (AID 2674;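 active means inhibition above 50%, about 3 SD of the validation set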;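 further: antibody binding induced by the VLA-4 ligand LDV present at three times its Kd; 0% = LDV ligand with antibody and no compound and 100% = antibody without LDV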); settings: HUTS-21 LIBS mAb binding, at 6.7 µM, stronger effect = higher value, binding induced by LDV ligand
[8] = calorie-restriction mimetic ROS inhibitors, yeast – validation compound set, pilot screen (AID 2706;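 active means superoxide response below 65% of plate, a cut near 3 SD across the whole screen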;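 further: yeast exposed to compound for one week at 30 degrees C before staining; 100% = mean of all compound wells on the same plate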); settings: S. cerevisiae aging, superoxide DHE fluorescence; at 10 µM; stronger effect = lower value
[9] = target: Beta-adrenergic receptor kinase 1 (Homo sapiens) (UniProt P25098); experiment: GRK2 binders displacing RNA aptamer, biochemical, validation, human GRK2, bead flow cytometry (AID 488806;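 active means aptamer binding inhibition above 30%, about 3 SD of noise from non-fluorescent compounds; inactive means inhibition at or below 30%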); settings: bead-bound GRK2, FAM-aptamer displacement, at 10 µM, stronger effect = higher value
[10] = target: Beta-2 adrenergic receptor (Homo sapiens) (UniProt P07550); experiment: agonist-induced loss of surface beta2AR – cell-based, FAP fluorogen, flow cytometry, validation set, pilot screen (AID 504459;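 active means percent response above 42, roughly 3 SD of non-fluorescent test compounds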;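 further: agonist-driven loss of surface beta2AR via internalization measured by FAP dye flow cytometry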); settings: Am2.2-beta2AR cells, at 10 µM, stronger effect = higher value
[11] = target: AP-2 complex subunit beta (Homo sapiens) (UniProt P63010); experiment: beta-arrestin/AP2 interaction blockers – biochemical, validation set, GST-AP2 beads, flow cytometry, pilot screen (AID 504541;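 active means inhibition above 54%, about 3 SD of non-fluorescent compounds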;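 further: AP2 carries R879A mutation and is captured from E. coli lysate; bead-bound FITC arrestin peptide fluorescence measuring arrestin peptide binding to AP2; 0% = DMSO wells and 100% = excess unlabeled arrestin peptide control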); settings: FITC arrestin peptide, at 10 µM, stronger effect = higher value, AP2 beta2 appendage fragment, R879A mutant
[12] = cytosolic pH regulators acting via V-ATPase – S. cerevisiae, pHLuorin, HTS validation (AID 504600; in the data active means response above about 15%;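 further: plate controls were DMSO for no effect and reference compound for full effect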); settings: V-ATPase proton transport, at 10 µM, stronger effect = higher value
[13] = tested on: anti-desmoglein-3 scFv antibody binding to human DSG3; experiment: blockers of pathogenic pemphigus antibody–desmoglein-3 binding – biochemical, validation compound set, bead-based, flow cytometry, pilot screen (AID 588368); settings: Protein G beads, DSG3-Fc, scFv-GFP binding, at 10 µM, stronger effect = lower value;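 further: signal is the median channel fluorescence of bead-bound GFP antibody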
[14] = Nile Red efflux blockade in pump-expressing yeast – validation compound set, multiplex, phenotypic, pilot screen (AID 588506;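 active means efflux inhibition above 0.42, the validation set average plus 4 SD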;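 further: Nile Red retained in cells so higher fluorescence means more efflux inhibition; 0 = negative control wells and 1 = enniatin B 25 µM full block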); settings: S. cerevisiae pump-expressing triplex, Nile Red efflux flow cytometry; at 10 µM; stronger effect = higher value; the pumps come from Candida albicans
[15] = target: ATP-binding cassette sub-family B member 6 (Homo sapiens) (UniProt Q9NP58); experiment: blockers of ABCB6-driven porphyrin uptake – K562-ABCB6 cells, flow cytometry, validation set, pilot screen (AID 588550;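 active means inhibition above the screen-wide mean plus 3 SD, about 51%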;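 further: 0% = DMSO wells and 100% = benzethonium chloride 70 µM positive control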); settings: K562-ABCB6 porphyrin accumulation, 1 h, at 10 µM, stronger effect = higher value
[16] = AML differentiation inducers, ER-HoxA9 marrow cells – cell-based, GFP/MAC1 double positive, flow cytometry, validation set, primary screen (AID 588685;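 active means differentiation response of at least 50%, scaled between solvent and reference control, from cells with both markers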;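 further: compound exposure lasts four days before antibody staining and flow analysis; 0% = DMSO wells and 100% = 5 µM fulvestrant positive control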); settings: stronger effect = higher value, normalized: vehicle 0, fulvestrant 100

Chain of AP-2 complex subunit beta (Homo sapiens) (P63010 whole entry, looked up, the tested form may be a part, one chain of several): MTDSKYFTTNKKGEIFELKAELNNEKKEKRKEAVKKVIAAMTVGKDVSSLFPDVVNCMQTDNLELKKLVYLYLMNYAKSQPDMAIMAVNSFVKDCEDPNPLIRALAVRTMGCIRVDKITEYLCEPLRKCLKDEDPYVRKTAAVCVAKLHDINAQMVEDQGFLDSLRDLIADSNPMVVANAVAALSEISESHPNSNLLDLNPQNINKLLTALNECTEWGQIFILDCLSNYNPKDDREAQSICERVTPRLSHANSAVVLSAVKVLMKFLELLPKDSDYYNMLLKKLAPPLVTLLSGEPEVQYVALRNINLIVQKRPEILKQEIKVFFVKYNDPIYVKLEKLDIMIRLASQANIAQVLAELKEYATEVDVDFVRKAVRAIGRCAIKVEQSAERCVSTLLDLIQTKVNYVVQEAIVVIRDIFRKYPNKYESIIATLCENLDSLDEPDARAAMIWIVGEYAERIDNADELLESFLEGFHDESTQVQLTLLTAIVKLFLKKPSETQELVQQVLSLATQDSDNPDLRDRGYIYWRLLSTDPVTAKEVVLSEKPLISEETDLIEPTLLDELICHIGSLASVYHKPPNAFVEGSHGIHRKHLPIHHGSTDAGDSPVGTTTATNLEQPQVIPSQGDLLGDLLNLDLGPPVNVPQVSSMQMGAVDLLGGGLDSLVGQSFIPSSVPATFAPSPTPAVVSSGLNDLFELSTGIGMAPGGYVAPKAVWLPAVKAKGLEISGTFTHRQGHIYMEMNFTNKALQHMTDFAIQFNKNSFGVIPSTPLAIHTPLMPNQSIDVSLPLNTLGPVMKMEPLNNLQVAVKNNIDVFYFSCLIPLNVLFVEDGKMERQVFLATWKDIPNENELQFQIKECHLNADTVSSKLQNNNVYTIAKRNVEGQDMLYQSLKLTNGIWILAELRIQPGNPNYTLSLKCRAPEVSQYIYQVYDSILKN
Chain of ATP-binding cassette sub-family B member 6 (Homo sapiens) (Q9NP58 whole entry, looked up): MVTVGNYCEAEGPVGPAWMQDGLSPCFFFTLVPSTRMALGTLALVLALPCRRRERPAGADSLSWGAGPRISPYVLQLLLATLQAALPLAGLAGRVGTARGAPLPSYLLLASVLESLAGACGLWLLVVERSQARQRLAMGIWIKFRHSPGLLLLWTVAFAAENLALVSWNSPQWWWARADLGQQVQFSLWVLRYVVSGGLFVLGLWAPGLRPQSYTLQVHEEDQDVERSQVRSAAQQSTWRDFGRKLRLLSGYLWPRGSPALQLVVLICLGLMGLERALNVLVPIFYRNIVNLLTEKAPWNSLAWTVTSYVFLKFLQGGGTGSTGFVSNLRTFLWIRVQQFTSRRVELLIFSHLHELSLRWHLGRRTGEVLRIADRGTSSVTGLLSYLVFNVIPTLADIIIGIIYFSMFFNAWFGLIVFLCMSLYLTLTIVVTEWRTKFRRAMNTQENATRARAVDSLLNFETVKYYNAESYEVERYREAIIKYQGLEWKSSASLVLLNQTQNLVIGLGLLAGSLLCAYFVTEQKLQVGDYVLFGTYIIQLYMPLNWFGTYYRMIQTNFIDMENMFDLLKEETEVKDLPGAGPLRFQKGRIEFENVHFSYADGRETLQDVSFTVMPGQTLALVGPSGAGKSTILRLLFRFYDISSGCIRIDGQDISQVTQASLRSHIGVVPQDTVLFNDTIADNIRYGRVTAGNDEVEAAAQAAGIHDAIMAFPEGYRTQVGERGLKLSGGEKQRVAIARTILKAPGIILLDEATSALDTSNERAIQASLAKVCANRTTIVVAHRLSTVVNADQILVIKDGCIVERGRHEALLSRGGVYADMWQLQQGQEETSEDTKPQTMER
Chain of Beta-adrenergic receptor kinase 1 (Homo sapiens) (P25098 whole entry, looked up): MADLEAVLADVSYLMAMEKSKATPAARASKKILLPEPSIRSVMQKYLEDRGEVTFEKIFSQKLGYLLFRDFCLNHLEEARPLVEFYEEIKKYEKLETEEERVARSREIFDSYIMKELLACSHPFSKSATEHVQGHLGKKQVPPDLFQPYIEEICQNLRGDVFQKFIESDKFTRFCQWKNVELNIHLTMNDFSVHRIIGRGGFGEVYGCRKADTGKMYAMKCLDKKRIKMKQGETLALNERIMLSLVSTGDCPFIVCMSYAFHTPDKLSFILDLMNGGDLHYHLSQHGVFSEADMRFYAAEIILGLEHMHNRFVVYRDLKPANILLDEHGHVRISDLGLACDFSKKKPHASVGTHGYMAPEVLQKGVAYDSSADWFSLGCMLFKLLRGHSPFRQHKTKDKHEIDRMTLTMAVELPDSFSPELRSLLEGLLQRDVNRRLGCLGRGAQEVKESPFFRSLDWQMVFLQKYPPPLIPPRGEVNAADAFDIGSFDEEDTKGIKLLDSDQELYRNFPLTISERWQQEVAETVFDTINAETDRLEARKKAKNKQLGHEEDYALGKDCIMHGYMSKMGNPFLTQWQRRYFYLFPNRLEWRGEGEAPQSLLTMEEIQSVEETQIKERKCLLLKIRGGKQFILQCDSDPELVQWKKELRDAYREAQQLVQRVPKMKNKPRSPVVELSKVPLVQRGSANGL
Chain of Beta-2 adrenergic receptor (Homo sapiens) (P07550 whole entry, looked up): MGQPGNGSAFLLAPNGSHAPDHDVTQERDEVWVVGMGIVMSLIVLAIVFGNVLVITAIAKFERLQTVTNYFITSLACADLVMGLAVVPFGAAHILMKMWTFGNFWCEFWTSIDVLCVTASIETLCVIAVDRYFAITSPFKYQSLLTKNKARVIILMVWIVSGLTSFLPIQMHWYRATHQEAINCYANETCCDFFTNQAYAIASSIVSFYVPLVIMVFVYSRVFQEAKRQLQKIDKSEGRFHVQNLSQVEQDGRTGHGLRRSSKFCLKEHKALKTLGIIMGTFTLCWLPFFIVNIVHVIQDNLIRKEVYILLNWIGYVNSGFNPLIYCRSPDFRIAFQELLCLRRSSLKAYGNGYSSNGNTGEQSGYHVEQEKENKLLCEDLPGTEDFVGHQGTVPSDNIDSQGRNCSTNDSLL
Chain of Integrin beta-1 (Homo sapiens) + Integrin alpha-4 (Homo sapiens) (P05556 whole entry, looked up): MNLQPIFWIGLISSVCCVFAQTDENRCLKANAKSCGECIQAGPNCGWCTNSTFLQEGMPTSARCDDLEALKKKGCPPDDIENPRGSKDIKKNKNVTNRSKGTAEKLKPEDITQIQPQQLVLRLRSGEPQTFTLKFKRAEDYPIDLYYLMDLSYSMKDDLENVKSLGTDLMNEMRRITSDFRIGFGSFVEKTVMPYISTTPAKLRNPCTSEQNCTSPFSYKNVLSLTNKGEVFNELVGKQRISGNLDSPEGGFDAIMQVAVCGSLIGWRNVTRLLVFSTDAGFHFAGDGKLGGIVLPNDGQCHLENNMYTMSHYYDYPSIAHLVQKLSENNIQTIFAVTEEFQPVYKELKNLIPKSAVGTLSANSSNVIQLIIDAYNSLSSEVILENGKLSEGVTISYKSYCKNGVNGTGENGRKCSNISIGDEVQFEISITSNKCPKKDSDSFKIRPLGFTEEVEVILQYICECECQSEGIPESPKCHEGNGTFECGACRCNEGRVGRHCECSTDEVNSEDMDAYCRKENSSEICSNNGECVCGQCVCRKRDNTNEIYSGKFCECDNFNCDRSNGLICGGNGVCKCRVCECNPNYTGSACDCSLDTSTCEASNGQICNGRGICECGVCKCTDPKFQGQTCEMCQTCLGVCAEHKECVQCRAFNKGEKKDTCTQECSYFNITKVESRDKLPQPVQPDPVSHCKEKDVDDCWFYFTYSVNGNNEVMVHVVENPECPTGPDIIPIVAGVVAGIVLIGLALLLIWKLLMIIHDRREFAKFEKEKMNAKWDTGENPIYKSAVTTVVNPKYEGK
Chain of Integrin beta-1 (Homo sapiens) + Integrin alpha-4 (Homo sapiens) (P13612 whole entry, looked up): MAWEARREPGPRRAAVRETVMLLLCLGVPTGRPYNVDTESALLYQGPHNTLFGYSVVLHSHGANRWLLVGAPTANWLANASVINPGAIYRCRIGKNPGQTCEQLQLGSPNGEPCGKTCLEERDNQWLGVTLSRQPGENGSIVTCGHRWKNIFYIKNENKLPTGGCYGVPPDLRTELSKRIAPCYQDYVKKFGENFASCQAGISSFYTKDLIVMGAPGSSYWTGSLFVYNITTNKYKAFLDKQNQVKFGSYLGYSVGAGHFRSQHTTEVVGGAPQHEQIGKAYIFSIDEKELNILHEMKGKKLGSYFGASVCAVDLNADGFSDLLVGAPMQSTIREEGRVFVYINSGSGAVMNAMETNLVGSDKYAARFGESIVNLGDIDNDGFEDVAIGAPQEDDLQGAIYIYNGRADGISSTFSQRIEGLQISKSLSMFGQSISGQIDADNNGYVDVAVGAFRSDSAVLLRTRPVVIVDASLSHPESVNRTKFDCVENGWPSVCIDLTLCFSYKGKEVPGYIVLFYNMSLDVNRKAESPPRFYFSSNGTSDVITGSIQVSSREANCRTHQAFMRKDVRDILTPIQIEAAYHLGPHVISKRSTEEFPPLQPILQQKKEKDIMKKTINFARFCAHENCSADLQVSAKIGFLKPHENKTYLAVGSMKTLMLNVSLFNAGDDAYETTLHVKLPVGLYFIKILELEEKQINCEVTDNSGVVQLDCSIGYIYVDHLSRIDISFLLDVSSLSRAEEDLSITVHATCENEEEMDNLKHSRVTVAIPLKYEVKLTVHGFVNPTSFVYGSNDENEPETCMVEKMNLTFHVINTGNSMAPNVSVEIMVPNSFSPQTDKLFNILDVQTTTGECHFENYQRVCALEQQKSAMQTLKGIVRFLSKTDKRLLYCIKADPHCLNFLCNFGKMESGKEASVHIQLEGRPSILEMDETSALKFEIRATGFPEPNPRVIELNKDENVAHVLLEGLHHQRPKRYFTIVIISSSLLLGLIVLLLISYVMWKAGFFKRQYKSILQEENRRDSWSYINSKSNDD

N#C/C(=C/c1ccccc1)C(=O)NCc1ccccc1
inactive: percent of DMSO control GFP [1] 97.4% | GFP response vs DMSO [2] 108% | percent response of DMSO control [3] 101% | GFP response vs DMSO [4] 106% | GFP response, % of DMSO [5] 102% | vesicle binding response [6] 197% | inhibition [7] 7.76% | superoxide response (% of plate) [8] 95.8% | aptamer binding inhibition [9] 0% | response [10] -0.74% | inhibition [11] 8.66% | response [12] -0.63% | binding (% of control) [13] 101% | efflux inhibition (fraction of control) [14] -0.06 | inhibition [15] 3% | differentiation response [16] -18.4%
58%: double positive events [6]

CS(=O)(=O)Nc1ccc([N+](=O)[O-])cc1Oc1ccccc1
inactive: percent of DMSO control GFP [1] 95.5% | GFP response vs DMSO [2] 97.6% | percent response of DMSO control [3] 96.4% | GFP response vs DMSO [4] 115% | GFP response, % of DMSO [5] 115% | vesicle binding response [6] 188% | inhibition [7] -8.78% | superoxide response (% of plate) [8] 106% | aptamer binding inhibition [9] 3% | response [10] -35% | inhibition [11] -2.11% | response [12] 2.46% | binding (% of control) [13] 106% | efflux inhibition (fraction of control) [14] -0.09 | inhibition [15] 5% | differentiation response [16] -8.93%
62.2%: double positive events [6]

C[C@]12CC[C@@H]3c4ccc(O)cc4CC[C@H]3[C@@H]1CCC2=O
inactive: percent of DMSO control GFP [1] 101% | GFP response vs DMSO [2] 100% | percent response of DMSO control [3] 95.4% | GFP response vs DMSO [4] 125% | GFP response, % of DMSO [5] 94.8% | vesicle binding response [6] 34.4% | inhibition [7] -13.9% | superoxide response (% of plate) [8] 98.7% | aptamer binding inhibition [9] 2% | response [10] -0.01% | inhibition [11] 9.61% | response [12] -0.09% | binding (% of control) [13] 98.9% | efflux inhibition (fraction of control) [14] -0.32 | inhibition [15] 8% | differentiation response [16] 0.24%
60.6%: double positive events [6]

COc1ccc(CNC(=O)C2CCCN2C)cc1OC (stereo not drawn)
inactive: percent of DMSO control GFP [1] 98.8% | GFP response vs DMSO [2] 99.7% | percent response of DMSO control [3] 101% | GFP response vs DMSO [4] 92.6% | GFP response, % of DMSO [5] 96.7% | vesicle binding response [6] 141% | inhibition [7] 1.59% | superoxide response (% of plate) [8] 87.7% | aptamer binding inhibition [9] -2% | response [10] 7.42% | inhibition [11] -3.62% | response [12] -0.65% | binding (% of control) [13] 104% | efflux inhibition (fraction of control) [14] -0.29 | inhibition [15] -5% | differentiation response [16] -7.5%
62%: double positive events [6]

Cc1cccc(-n2c(Cc3ccccc3)n[nH]c2=S)c1
inactive: percent of DMSO control GFP [1] 93.9% | GFP response vs DMSO [2] 106% | percent response of DMSO control [3] 88.2% | GFP response vs DMSO [4] 124% | GFP response, % of DMSO [5] 100% | vesicle binding response [6] 102% | inhibition [7] -18.2% | superoxide response (% of plate) [8] 103% | aptamer binding inhibition [9] 4% | response [10] -0.19% | inhibition [11] -2.3% | response [12] 1.08% | binding (% of control) [13] 95.5% | efflux inhibition (fraction of control) [14] -0.1 | inhibition [15] 4% | differentiation response [16] -13.6%
61.2%: double positive events [6]

O=C(NCCc1c[nH]c2ccccc12)OCCSS(=O)(=O)O
66.8%: double positive events [6]
inactive: percent of DMSO control GFP [1] 101% | GFP response vs DMSO [2] 101% | percent response of DMSO control [3] 108% | GFP response vs DMSO [4] 102% | GFP response, % of DMSO [5] 100% | vesicle binding response [6] 1060% | inhibition [7] -6.68% | superoxide response (% of plate) [8] 106% | aptamer binding inhibition [9] 3% | response [10] -2.85% | inhibition [11] -1.88% | response [12] 3.36% | binding (% of control) [13] 99.7% | efflux inhibition (fraction of control) [14] -0.07 | inhibition [15] 7% | differentiation response [16] 2.2%

Cc1cccc(C)c1NC(=O)C1CCCCN1C (stereo not drawn)
62.6%: double positive events [6]
inactive: percent of DMSO control GFP [1] 102% | GFP response vs DMSO [2] 104% | percent response of DMSO control [3] 97.8% | GFP response vs DMSO [4] 90.1% | GFP response, % of DMSO [5] 97% | vesicle binding response [6] 92.5% | inhibition [7] -4.6% | superoxide response (% of plate) [8] 104% | aptamer binding inhibition [9] 5% | response [10] 10.4% | inhibition [11] 15.4% | response [12] 0.17% | binding (% of control) [13] 98.2% | efflux inhibition (fraction of control) [14] -0.01 | inhibition [15] 1% | differentiation response [16] -1.71%

CCNC(=S)N1CCN(CCN2C(=O)c3cccc4cccc(c34)C2=O)CC1
63.5%: double positive events [6]
inactive: percent of DMSO control GFP [1] 103% | GFP response vs DMSO [2] 97.7% | percent response of DMSO control [3] 106% | GFP response vs DMSO [4] 95.9% | GFP response, % of DMSO [5] 107% | vesicle binding response [6] 143% | inhibition [7] -26.6% | superoxide response (% of plate) [8] 96.9% | aptamer binding inhibition [9] 0% | response [10] -20.5% | inhibition [11] -15.4% | response [12] 1.54% | binding (% of control) [13] 104% | efflux inhibition (fraction of control) [14] -0.195 | inhibition [15] -13% | differentiation response [16] -8.96%

O=C(Nc1ncc2c(n1)CC(c1ccco1)CC2=O)c1ccco1 (stereo not drawn)
inactive: percent of DMSO control GFP [1] 93.9% | GFP response vs DMSO [2] 113% | percent response of DMSO control [3] 95.8% | GFP response vs DMSO [4] 132% | GFP response, % of DMSO [5] 95.7% | vesicle binding response [6] 187% | inhibition [7] -11.3% | superoxide response (% of plate) [8] 102% | aptamer binding inhibition [9] 6% | response [10] -16% | inhibition [11] 1.11% | response [12] -0.72% | binding (% of control) [13] 99.1% | efflux inhibition (fraction of control) [14] 0.01 | inhibition [15] 1% | differentiation response [16] -18.4%
55%: double positive events [6]
